PubChem BioAssay (EPA / NIEHS)
“And” between values parts separate entries of the source, which are not always exact repeats. Equal values may be shown once. Results filed as inconclusive are left out. Some structures have more than one record in an assay (separate samples or runs), and their calls can disagree. The source made the active and inactive calls. The calls were made as follows, unless noted: active = hit-call score of the fitted dose curve at least 0.9, where 1 is the maximum; inconclusive = response in the unintended direction; inactive = score below 0.9.

Tests used:
[1] = target: Hepatocyte nuclear factor 3-beta (Homo sapiens) (UniProt Q9Y261); assay: ATG_FoxA2_CIS: Attagene CIS-FACTORIAL HepG2 Assay for human Forkhead box A2 (FOXA2) (AID 2282942; active = hit-call score of the fitted dose curve at least 0.9, where 1 is the maximum; inactive = score below 0.9); conditions: HepG2 cis-reporter transcription factor activity, 24 h; actives raise or lower the signal
In short: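 Endogenous transcription factor activity is captured via cis-element-driven reporter transcripts in transfected HepG2. Total RNA taken at 24 h post-dosing; labelled RT-PCR products resolved by capillary electrophoresis. Gain or loss fitted versus DMSO.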

[2] = ATG_RORE_CIS: Attagene CIS-FACTORIAL HepG2 Assay for human RAR-related Orphan Receptor Element (RORE) (AID 2282959; active = hit-call score of the fitted dose curve at least 0.9, where 1 is the maximum; inactive = score below 0.9); conditions: HepG2 Attagene cis-factorial RORE reporter, mRNA; actives raise or lower the signal
In short: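 RORE reporter transcripts reflecting endogenous factor activity were read after 24 h compound exposure of transfected HepG2 cells, using reverse transcription, PCR, fluorescent labelling and capillary electrophoresis sizing. Gain or loss fitted against DMSO.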

[3] = ATG_TGFb_CIS: Attagene CIS-FACTORIAL HepG2 Assay for human Transforming Growth Factor (TGF) (AID 2282967; active = hit-call score of the fitted dose curve at least 0.9, where 1 is the maximum; inactive = score below 0.9); conditions: HepG2 Attagene CIS TGFb reporter, mRNA transcription; actives raise or lower the signal
In short: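 Liver HepG2 line, cis-factorial reporter panel, 24 h dosing. Quantitation: RT-PCR products labeled with 6-FAM, cut with HpaI, resolved by capillary electrophoresis; DMSO-referenced bidirectional analysis.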

[4] = ATG_GAL4_TRANS: Attagene TRANS-FACTORIAL HepG2 Assay for GAL4 (Internal Marker) (AID 2282976); conditions: HepG2 Attagene TRANS GAL4 internal marker reporter
In short: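 RT-PCR/capillary electrophoresis readout of reporter mRNA. HepG2, transient MRTU transfection (GAL4-UAS reporters), 24 h compound exposure. Background-control endpoint, positive direction vs DMSO baseline.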

[5] = ATG_M_32_TRANS: Attagene TRANS-FACTORIAL HepG2 Assay for M32 Transcription Factor (Internal Marker) (AID 2282984); conditions: HepG2 Attagene TRANS M32 internal marker reporter;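 also: transcript level of a background control reporter unit measured by RT-PCR and capillary electrophoresis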
In short: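 After 24 h dosing of transfected HepG2 cells, total RNA was reverse-transcribed, reporter sequences PCR-amplified, 6-FAM labelled by primer extension and HpaI-digested before capillary electrophoresis. Signal increase over DMSO was fitted.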

[6] = target: human Retinoid X Receptor beta (RXRb), RXRB (gene 6257) (UniProt P28702); assay: ATG_RXRb_TRANS: Attagene TRANS-FACTORIAL HepG2 Assay for human Retinoid X Receptor beta (RXRb) (AID 2283013)
In short: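 Readout is reporter transcript induction after 24 h dosing. It is measured by RT-PCR of total RNA followed by fluorescent capillary electrophoresis. HepG2 liver cells carry transfected multiple reporter units driven by an exogenous RXRb-Gal4 fusion; activity is relative to DMSO.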

[7] = target: human Thyroid Receptor alpha (THRa1), THRA (gene 7067) (UniProt P10827); assay: ATG_THRa1_TRANS: Attagene TRANS-FACTORIAL HepG2 Assay for human Thyroid Receptor alpha (THRa1) (AID 2283014)
In short: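 Transient HepG2 transfection, NR-Gal4 chimera driving GAL4-UAS reporters; 24 h compound exposure; total RNA, oligo(dT) RT, PCR, fluorescent primer extension, capillary electrophoresis. Upward direction vs DMSO control.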

[8] = target: Nuclear respiratory factor 1 (Homo sapiens) (UniProt Q16656); assay: ATG_NRF1_CIS: Attagene CIS-FACTORIAL HepG2 Assay for human Nuclear Respiratory Factor 1 (NRF1) Orphan Gene (AID 2282987; active = hit-call score of the fitted dose curve at least 0.9, where 1 is the maximum; inactive = score below 0.9); conditions: HepG2 NRF1 cis-element reporter, Attagene multiplex; actives raise or lower the signal
In short: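 Endogenous NRF1-driven reporter transcription in transfected HepG2 cells after 24 h treatment. Readout: RT-PCR products, 6-FAM labelled and resolved by capillary electrophoresis; changes fitted both directions relative to DMSO.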

[9] = ATG_NF_kB_CIS: Attagene CIS-FACTORIAL HepG2 Assay for human Nuclear Factor Kappa B (NF-kB) (AID 2282991; active = hit-call score of the fitted dose curve at least 0.9, where 1 is the maximum; inactive = score below 0.9); conditions: HepG2 Attagene cis-factorial NF-kB reporter mRNA; actives raise or lower the signal
In short: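 Readout is reporter transcript level, gain or loss versus DMSO, measured 24 h post-dose via RT-PCR, fluorescent labelling and capillary electrophoresis. Human HepG2 liver cells carried transiently transfected CIS reporter constructs reflecting endogenous factors.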

[10] = target: Retinoic acid receptor RXR-alpha (Homo sapiens) (UniProt P19793); assay: ATG_RXRa_TRANS: Attagene TRANS-FACTORIAL HepG2 Assay for human Retinoid X Receptor alpha (RXRa) (AID 2283012)
In short: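 TRANS format reporting activity of exogenous RXRa-Gal4 chimera in transiently transfected HepG2, 24 h exposure. Reporter transcripts quantified by RT-PCR with capillary electrophoresis, with gain of signal scored relative to DMSO.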

[11] = target: Hepatocyte nuclear factor 6 (Homo sapiens) (UniProt Q9UBC0); assay: ATG_HNF6_CIS: Attagene CIS-FACTORIAL HepG2 Assay for human Hepatocyte Nuclear Factor 6 (HNF6) (AID 2282952; active = hit-call score of the fitted dose curve at least 0.9, where 1 is the maximum; inactive = score below 0.9); conditions: HepG2 Attagene cis-factorial HNF6 reporter transcription; actives raise or lower the signal
In short: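 Readout: fluorescent reporter-transcript fragments resolved by capillary electrophoresis after RT-PCR, reflecting endogenous factor activity in transfected HepG2. Exposure 24 h. Gain or loss of signal fitted bidirectionally against DMSO.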

[12] = TOX21_p53_BLA_p2_viability: Viability Assessment in the Tox21 HCT-116 p53 Agonism Beta-lactamase Assay, Phase 2 (AID 2283591);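 also: actives lower the ATP signal meaning cytotoxicity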
In short: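 HCT-116 p53-bla cells (4000/well) rested 5 h at 37C, then received compounds in DMSO (217-fold dilution) for 16 h at 37C, 5% CO2. After the CCF4 read, CellTiter-Glo was added; ATP luminescence was read after 30 min at room temperature.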

[13] = target: Cellular tumor antigen p53 (Homo sapiens) (UniProt P04637); assay: TOX21_p53_BLA_p2_ratio: Tox21 HCT-116 p53 Agonism Beta-lactamase Assay, Ratio, Phase 2 (AID 2283592)
In short: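 Readout: blue/green (460/530 nm) FRET emission ratio after 2 h CCF4-AM loading at room temperature, excitation 405 nm. HCT116 p53 bla cells, 16 h compound exposure at 37C, 5% CO2; agonist direction fitted against DMSO baseline.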

[14] = target: Cellular tumor antigen p53 (Homo sapiens) (UniProt P04637); assay: TOX21_p53_BLA_p3_ratio: Tox21 HCT-116 p53 Agonism Beta-lactamase Assay, Ratio, Phase 3 (AID 2283596)
In short: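 Cells were seeded at 4000/well, rested 5 h at 37C, then dosed with DMSO compound solutions (217-fold dilution) for 16 h. CCF4-AM substrate was loaded for 2 h at room temperature, and the 460/530 nm emission ratio was fitted for gain of signal versus DMSO.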

[15] = TOX21_p53_BLA_p4_viability: Viability Assessment in the Tox21 HCT-116 p53 Agonism Beta-lactamase Assay, Phase 4 (AID 2283597);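 also: hits lower the luminescence signal meaning cytotoxicity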
In short: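 ATP content by CellTiter-Glo luminescence, 30 min RT, read after the beta-lactamase ratio step. Cells: HCT116, 4000/well, compound added after 5 h, exposure 16 h at 37C. Signal loss = reduced viability.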

[16] = target: Hepatocyte nuclear factor 4-alpha (Homo sapiens) (UniProt P41235); assay: ATG_HNF4a_TRANS: Attagene TRANS-FACTORIAL HepG2 Assay for human Hepatocyte Nuclear Factor 4 alpha (HNF4a) (AID 2282982); conditions: HepG2 HNF4a transactivation reporter, mRNA readout
In short: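 In this trans-factorial format, a chimeric HNF4a-GAL4 fusion drives a GAL4-UAS reporter in transfected HepG2 liver cells. After 24 h treatment, reporter mRNA induction is measured by RT-PCR with capillary electrophoresis, relative to DMSO.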

[17] = target: Nuclear receptor subfamily 4 group A member 2 (Homo sapiens) (UniProt P43354); assay: ATG_NURR1_TRANS: Attagene TRANS-FACTORIAL HepG2 Assay for human Nuclear Receptor Related Protein 1 (NURR1) (AID 2282985); conditions: HepG2 Attagene TRANS reporter, mRNA readout
In short: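 Chimeric NR-Gal4 fusion activity measured in HepG2 after 24 h treatment. Reporter transcripts detected by RT-PCR and capillary electrophoresis fluorescence; positive-direction curve fitting against DMSO.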

[18] = target: Cellular tumor antigen p53 (Homo sapiens) (UniProt P04637); assay: TOX21_p53_BLA_p5_ratio: Tox21 HCT-116 p53 Agonism Beta-lactamase Assay, Ratio, Phase 5 (AID 2283599)
In short: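 HCT-116 cells carrying a p53-inducible beta-lactamase reporter were seeded at 4000 cells/well and dosed after 5 h with compound in DMSO (217-fold dilution). After 16 h at 37C, CCF4-AM substrate was added for 2 h, and the 460/530 nm emission ratio was scored as gain-of-signal versus DMSO.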

[19] = TOX21_p53_BLA_p5_viability: Viability Assessment in the Tox21 HCT-116 p53 Agonism Beta-lactamase Assay, Phase 5 (AID 2283600)
In short: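 ATP luminescence (CellTiter-Glo, 30 min, RT) served as the viability read-out, with loss of signal indicating cytotoxicity. Compounds in DMSO were pinned at a 217-fold dilution onto 4000 cells/well and incubated 16 h, 37C.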

[20] = target: Cellular tumor antigen p53 (Homo sapiens) (UniProt P04637); assay: TOX21_p53_BLA_p4_ratio: Tox21 HCT-116 p53 Agonism Beta-lactamase Assay, Ratio, Phase 4 (AID 2283601)
In short: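 HCT116 cells carrying an inducible beta-lactamase reporter were plated at 4000 cells/well, rested 5 h, then exposed to compounds in DMSO (217-fold dilution) for 16 h at 37C. CCF4-AM substrate was loaded 2 h at room temperature; 460/530 nm emission ratio scored gain-of-signal versus DMSO.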

Measured: AC50

Sequence of Hepatocyte nuclear factor 4-alpha (Homo sapiens) (P41235 whole entry, looked up, the tested form may be a part): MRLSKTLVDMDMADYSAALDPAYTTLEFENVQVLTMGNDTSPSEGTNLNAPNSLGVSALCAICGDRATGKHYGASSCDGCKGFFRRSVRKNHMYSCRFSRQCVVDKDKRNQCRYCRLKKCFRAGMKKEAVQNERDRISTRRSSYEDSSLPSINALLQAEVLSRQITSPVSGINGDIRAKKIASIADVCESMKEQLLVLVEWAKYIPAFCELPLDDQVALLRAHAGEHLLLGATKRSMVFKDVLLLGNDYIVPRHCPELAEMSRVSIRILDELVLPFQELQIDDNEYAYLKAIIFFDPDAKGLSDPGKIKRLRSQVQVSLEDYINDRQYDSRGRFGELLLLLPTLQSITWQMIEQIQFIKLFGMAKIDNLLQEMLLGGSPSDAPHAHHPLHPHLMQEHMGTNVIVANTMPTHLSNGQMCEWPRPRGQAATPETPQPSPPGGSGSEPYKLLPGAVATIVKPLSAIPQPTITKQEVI
Sequence of human Retinoid X Receptor beta (RXRb), RXRB (gene 6257) (P28702 whole entry, looked up, the tested form may be a part): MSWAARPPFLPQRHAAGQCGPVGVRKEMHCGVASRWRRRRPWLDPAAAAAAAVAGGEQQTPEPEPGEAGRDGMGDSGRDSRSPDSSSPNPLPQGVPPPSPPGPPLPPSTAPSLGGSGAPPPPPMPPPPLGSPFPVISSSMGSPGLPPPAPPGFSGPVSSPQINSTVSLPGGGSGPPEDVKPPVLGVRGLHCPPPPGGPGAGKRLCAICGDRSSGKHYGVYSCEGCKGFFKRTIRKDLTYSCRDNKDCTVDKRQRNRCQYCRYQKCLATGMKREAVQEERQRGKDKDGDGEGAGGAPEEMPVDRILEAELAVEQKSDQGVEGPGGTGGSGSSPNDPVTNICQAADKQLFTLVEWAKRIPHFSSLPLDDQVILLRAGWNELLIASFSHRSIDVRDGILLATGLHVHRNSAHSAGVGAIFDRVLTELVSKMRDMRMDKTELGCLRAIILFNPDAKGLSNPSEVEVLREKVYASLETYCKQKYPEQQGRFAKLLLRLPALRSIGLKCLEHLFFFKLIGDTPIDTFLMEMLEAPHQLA
Sequence of Hepatocyte nuclear factor 3-beta (Homo sapiens) (Q9Y261 whole entry, looked up): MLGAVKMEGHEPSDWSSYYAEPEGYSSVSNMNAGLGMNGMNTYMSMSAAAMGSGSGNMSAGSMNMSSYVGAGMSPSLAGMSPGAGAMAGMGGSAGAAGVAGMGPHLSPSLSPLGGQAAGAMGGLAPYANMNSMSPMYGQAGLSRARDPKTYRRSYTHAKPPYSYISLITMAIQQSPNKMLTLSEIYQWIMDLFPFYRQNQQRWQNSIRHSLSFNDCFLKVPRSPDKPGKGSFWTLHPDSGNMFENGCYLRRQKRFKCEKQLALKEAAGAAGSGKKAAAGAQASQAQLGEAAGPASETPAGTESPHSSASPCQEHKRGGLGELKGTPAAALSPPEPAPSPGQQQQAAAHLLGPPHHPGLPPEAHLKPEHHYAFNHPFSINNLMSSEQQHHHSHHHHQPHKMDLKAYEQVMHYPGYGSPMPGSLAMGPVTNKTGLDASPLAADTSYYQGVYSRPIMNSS
Sequence of Cellular tumor antigen p53 (Homo sapiens) (P04637 whole entry, looked up): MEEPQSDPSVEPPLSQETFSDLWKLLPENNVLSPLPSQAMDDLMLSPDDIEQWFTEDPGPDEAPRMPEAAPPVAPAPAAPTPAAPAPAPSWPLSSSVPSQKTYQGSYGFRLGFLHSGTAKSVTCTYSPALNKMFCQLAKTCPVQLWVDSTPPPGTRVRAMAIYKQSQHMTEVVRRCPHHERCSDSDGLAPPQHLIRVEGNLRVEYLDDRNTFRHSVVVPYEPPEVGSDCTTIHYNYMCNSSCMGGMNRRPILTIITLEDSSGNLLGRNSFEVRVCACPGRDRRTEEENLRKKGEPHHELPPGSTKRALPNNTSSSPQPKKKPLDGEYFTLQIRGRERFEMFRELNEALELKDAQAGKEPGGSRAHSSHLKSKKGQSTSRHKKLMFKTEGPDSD
Sequence of Nuclear respiratory factor 1 (Homo sapiens) (Q16656 whole entry, looked up): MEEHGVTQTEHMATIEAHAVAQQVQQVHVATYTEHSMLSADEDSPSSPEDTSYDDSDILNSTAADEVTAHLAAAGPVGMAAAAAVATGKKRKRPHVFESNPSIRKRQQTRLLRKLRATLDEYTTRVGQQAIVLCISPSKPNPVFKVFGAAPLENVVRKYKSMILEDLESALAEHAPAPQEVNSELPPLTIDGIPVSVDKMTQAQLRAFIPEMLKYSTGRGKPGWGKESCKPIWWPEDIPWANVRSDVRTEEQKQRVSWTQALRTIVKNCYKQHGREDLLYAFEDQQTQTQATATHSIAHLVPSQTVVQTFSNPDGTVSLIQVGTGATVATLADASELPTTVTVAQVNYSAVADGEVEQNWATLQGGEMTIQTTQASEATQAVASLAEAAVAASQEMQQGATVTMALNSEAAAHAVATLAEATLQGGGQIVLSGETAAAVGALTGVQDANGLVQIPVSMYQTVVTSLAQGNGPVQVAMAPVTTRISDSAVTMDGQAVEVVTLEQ
Sequence of human Thyroid Receptor alpha (THRa1), THRA (gene 7067) (P10827 whole entry, looked up, the tested form may be a part): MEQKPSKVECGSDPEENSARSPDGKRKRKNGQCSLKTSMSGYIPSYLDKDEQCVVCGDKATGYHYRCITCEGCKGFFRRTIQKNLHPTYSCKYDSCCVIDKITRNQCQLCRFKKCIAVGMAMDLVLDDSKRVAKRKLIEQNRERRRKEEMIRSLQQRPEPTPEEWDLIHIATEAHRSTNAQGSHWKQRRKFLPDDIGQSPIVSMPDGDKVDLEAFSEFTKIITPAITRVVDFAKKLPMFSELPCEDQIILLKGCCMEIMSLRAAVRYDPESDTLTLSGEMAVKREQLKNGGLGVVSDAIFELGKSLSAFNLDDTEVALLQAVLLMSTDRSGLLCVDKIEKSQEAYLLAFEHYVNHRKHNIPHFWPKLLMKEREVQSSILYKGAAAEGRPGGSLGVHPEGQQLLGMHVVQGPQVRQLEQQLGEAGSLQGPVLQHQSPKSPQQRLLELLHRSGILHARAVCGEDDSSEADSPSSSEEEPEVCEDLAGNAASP
Sequence of Retinoic acid receptor RXR-alpha (Homo sapiens) (P19793 whole entry, looked up, the tested form may be a part): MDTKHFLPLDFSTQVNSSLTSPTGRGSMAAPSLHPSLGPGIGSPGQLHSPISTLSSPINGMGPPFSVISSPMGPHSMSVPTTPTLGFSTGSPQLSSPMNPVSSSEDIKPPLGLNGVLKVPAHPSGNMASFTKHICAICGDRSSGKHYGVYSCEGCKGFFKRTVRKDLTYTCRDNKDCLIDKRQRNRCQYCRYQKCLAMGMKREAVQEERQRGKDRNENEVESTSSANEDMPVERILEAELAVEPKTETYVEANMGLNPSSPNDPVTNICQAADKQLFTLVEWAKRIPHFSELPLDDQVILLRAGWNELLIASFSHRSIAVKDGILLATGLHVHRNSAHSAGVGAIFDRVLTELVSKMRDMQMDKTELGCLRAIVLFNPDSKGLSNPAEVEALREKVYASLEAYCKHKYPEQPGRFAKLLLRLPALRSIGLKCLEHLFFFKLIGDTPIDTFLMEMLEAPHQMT
Sequence of Hepatocyte nuclear factor 6 (Homo sapiens) (Q9UBC0 whole entry, looked up, the tested form may be a part): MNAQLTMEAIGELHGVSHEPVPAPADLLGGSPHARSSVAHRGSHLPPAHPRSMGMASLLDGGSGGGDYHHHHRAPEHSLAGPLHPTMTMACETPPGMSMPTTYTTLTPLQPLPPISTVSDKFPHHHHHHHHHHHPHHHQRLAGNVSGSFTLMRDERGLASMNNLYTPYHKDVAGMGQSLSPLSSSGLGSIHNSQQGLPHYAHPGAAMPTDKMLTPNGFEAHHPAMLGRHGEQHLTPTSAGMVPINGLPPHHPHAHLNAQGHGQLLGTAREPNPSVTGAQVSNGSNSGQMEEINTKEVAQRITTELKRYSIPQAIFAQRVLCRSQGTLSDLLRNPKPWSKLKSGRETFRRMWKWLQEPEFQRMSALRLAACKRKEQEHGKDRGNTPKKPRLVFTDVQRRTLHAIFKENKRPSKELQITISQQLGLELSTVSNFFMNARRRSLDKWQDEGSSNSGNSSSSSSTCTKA
Sequence of Nuclear receptor subfamily 4 group A member 2 (Homo sapiens) (P43354 whole entry, looked up, the tested form may be a part): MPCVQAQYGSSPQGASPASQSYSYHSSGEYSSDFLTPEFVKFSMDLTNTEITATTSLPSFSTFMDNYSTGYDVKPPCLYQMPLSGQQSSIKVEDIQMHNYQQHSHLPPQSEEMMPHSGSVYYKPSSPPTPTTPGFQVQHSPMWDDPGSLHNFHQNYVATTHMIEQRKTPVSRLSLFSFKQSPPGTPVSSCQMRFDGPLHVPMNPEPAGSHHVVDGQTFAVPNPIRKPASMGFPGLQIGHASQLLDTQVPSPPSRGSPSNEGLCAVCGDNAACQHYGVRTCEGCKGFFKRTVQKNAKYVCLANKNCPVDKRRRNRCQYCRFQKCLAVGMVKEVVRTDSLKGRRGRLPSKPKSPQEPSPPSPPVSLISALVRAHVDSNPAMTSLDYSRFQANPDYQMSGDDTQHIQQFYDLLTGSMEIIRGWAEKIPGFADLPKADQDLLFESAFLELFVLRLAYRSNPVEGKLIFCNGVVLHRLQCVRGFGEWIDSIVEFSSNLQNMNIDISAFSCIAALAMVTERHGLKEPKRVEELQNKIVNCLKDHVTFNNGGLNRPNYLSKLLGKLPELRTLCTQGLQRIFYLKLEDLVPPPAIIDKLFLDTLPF

COc1ccc2ccccc2c1
inactive: [1] | [2] | [3] | [4] | [5] | [6] | [7]

Cc1cccnc1
inactive: [1] | [2] | [3] | [4] | [5] | [8] | [9] | [10] | [7]

COC(=O)[C@]1(C)CCC[C@@]2(C)[C@H]1CC=C1C=C(C(C)C)CC[C@@H]12
not listed: [4] | [7] | [16] | [17] | [18] | [19] | [20]
inactive: all other assays above

O=C(O)c1cc(Cl)cc(Cl)c1O
not listed: [1] | [5]
inactive: all other assays above

N#CCN(CC#N)CCN(CC#N)CC#N
not listed: [7] | [12] | [13] | [14] | [15] | [17] | [18] | [20]
inactive: all other assays above

CC(=O)c1nccs1
not listed: [1] | [4] | [9] | [10] | [12] | [15] | [17] | [19]
inactive: all other assays above

CCC(C)C1N=C(C)C(C)S1 (stereo not given)
not listed: [13] | [16] | [17] | [19]
inactive: all other assays above

CCCCCC[C@@H](O)C/C=C\CCCCCCCC(=O)O
inactive: [16] | [5] | [9] | [10] | [7] | [12] | [13] | [14] | [15] | [18] | [19] | [20]
active: [1] 172 µM | [11] 160 µM | [2] 100 µM | [17] 108 µM | [8] 139 µM | [6] 30.9 µM | [13] 68.9 µM | [14] 36.6 µM | [15] 40.5 µM and 27.9 µM | [18] 37.4 µM | [20] 73.6 µM
